Drawing on article PMC11006913, this text covers binding signal for 40 sequences.

The target of one test is NKX3-2 (Homo sapiens, UniProt P78367 192-278, P234S). In words: PBM; 200 nM protein, PBS. As to conditions: dsDNA, one strand shown.
Chain of NKX3-2 (P78367 192-278 P234S): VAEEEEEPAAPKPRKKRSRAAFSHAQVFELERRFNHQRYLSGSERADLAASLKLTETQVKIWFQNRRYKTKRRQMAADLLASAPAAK
Take GCCTGACC: the binding signal is 10.6 upbm affinity estimate (log intensity, higher = more binding, comparable within an allelic series).
On the same count and under the same terms, the result for GAGTGCAC reads 12.2 upbm affinity estimate (log intensity, higher = more binding, comparable within an allelic series).
Same read-out and setting: with AGAGGGCA the figure was 11.8 upbm affinity estimate (log intensity, higher = more binding, comparable within an allelic series).
The same measure, in the same setting: with GGCTCCCC the figure was 10.6 upbm affinity estimate (log intensity, higher = more binding, comparable within an allelic series); with AGGAAAAA, 10.5 upbm affinity estimate (log intensity, higher = more binding, comparable within an allelic series).

Another test deals with CRX (Homo sapiens, UniProt O43186 26-111, R41L). In words: PBM; 200 nM protein, PBS. As to conditions: dsDNA, one strand shown.
Chain of CRX (O43186 26-111 R41L): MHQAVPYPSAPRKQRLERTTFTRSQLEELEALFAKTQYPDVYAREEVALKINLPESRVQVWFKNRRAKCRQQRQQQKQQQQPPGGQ
Turning to CGTCTTAA, the binding signal is 10.7 upbm affinity estimate (log intensity, higher = more binding, comparable within an allelic series).
Still for that read-out and setting: the result for GCTTAAGA reads 11.1 upbm affinity estimate (log intensity, higher = more binding, comparable within an allelic series); that for ATTAAGCG, 10.8 upbm affinity estimate (log intensity, higher = more binding, comparable within an allelic series); that for CTAATGCC, 10.1 upbm affinity estimate (log intensity, higher = more binding, comparable within an allelic series).
On the same count and under the same terms, the result for CCTAAGCC reads 11.2 upbm affinity estimate (log intensity, higher = more binding, comparable within an allelic series).
Same read-out and setting: with TAAGACGA the figure was 10.2 upbm affinity estimate (log intensity, higher = more binding, comparable within an allelic series); with CTTAAGAC, 10.7 upbm affinity estimate (log intensity, higher = more binding, comparable within an allelic series); with CTTTATCC, 10.7 upbm affinity estimate (log intensity, higher = more binding, comparable within an allelic series).
For CTTAATGC, the binding signal was 11 upbm affinity estimate (log intensity, higher = more binding, comparable within an allelic series).
Regarding GGTGTTAA, the binding signal is 10.2 upbm affinity estimate (log intensity, higher = more binding, comparable within an allelic series).
Same read-out and setting: the result for GAGATTAC reads 12.3 upbm affinity estimate (log intensity, higher = more binding, comparable within an allelic series); that for CCGCTTAA, 10.9 upbm affinity estimate (log intensity, higher = more binding, comparable within an allelic series); that for AGCATTAA, 10.9 upbm affinity estimate (log intensity, higher = more binding, comparable within an allelic series).
With CAGATTAC, the binding signal was 12.3 upbm affinity estimate (log intensity, higher = more binding, comparable within an allelic series).
On the same count and under the same terms, the result for ATAAGCCG reads 12.3 upbm affinity estimate (log intensity, higher = more binding, comparable within an allelic series).
On the same count and under the same terms, with CGCATTAG the figure was 10.4 upbm affinity estimate (log intensity, higher = more binding, comparable within an allelic series); with CTAAGCCA, 10.7 upbm affinity estimate (log intensity, higher = more binding, comparable within an allelic series).
On the same count and under the same terms, with CCTAATAC the figure was 10.6 upbm affinity estimate (log intensity, higher = more binding, comparable within an allelic series); with AGTATTAG, 10.8 upbm affinity estimate (log intensity, higher = more binding, comparable within an allelic series).
On to AGTATTAA, for which the binding signal is 11 upbm affinity estimate (log intensity, higher = more binding, comparable within an allelic series).
On the same count and under the same terms, the result for GTATTAGA reads 10.7 upbm affinity estimate (log intensity, higher = more binding, comparable within an allelic series); that for CGGCTTAG, 11.9 upbm affinity estimate (log intensity, higher = more binding, comparable within an allelic series).
Consider GCATTAGC, for which the binding signal was 10.5 upbm affinity estimate (log intensity, higher = more binding, comparable within an allelic series).
Same read-out and setting: the result for GTCTTAAC reads 10.3 upbm affinity estimate (log intensity, higher = more binding, comparable within an allelic series); that for ACTAAGCT, 11.4 upbm affinity estimate (log intensity, higher = more binding, comparable within an allelic series); that for CTTAATAC, 11.3 upbm affinity estimate (log intensity, higher = more binding, comparable within an allelic series).
Same read-out and setting: the result for AGGCTTAG reads 11.6 upbm affinity estimate (log intensity, higher = more binding, comparable within an allelic series).
Still for that read-out and setting: the result for CTAATACC reads 11.2 upbm affinity estimate (log intensity, higher = more binding, comparable within an allelic series); that for CTAAGCTC, 11.1 upbm affinity estimate (log intensity, higher = more binding, comparable within an allelic series); that for ACTAATAC, 10.7 upbm affinity estimate (log intensity, higher = more binding, comparable within an allelic series).
Consider ACTAAGAC, for which the binding signal is 10.1 upbm affinity estimate (log intensity, higher = more binding, comparable within an allelic series).
The same measure, in the same setting: with ATAATCTA the figure was 12.4 upbm affinity estimate (log intensity, higher = more binding, comparable within an allelic series).
Same read-out and setting: the result for ACGCTTAA reads 10.3 upbm affinity estimate (log intensity, higher = more binding, comparable within an allelic series); that for ATCTTAAG, 10.8 upbm affinity estimate (log intensity, higher = more binding, comparable within an allelic series); that for AGCTTAAG, 11.6 upbm affinity estimate (log intensity, higher = more binding, comparable within an allelic series).
